Reference: PubChem BioAssay (NCI)
About 83,000 compounds went through this panel and 20% of them were active in at least one assay; those are over-represented in the sample as a whole.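 Single-concentration screen, 48 h exposure, 96-well plates. Endpoint: percent growth. Below 10 = active.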 The source made the active and inactive calls.

What was measured:
Test in all cases: NCI-60 one-dose screen, 48 h (100 = growth as untreated, 0 = no growth, -100 = all killed)
Details in all cases: 10 µM unless noted
[1] = system: NCI-H23 lung
[2] = system: NCI-H226 lung
[3] = system: NCI-H322M lung
[4] = system: HOP-62 NSCLC
[5] = system: NCI-H460 lung
[6] = system: HOP-92 NSCLC
[7] = system: NCI-H522 lung
[8] = system: A549/ATCC NSCLC
[9] = system: 786-0 renal
[10] = system: COLO 205 colon
[11] = system: DU-145 prostate
[12] = system: K-562 leukemia
[13] = system: MALME-3M melanoma
[14] = system: RXF 393 renal
[15] = system: SF-268 CNS
[16] = system: SF-295 CNS
[17] = system: SF-539 CNS
[18] = system: UACC-257 melanoma
[19] = system: M14 melanoma
[20] = system: MDA-MB-231 breast

Measured: growth

CNc1ccccc1C(N)=O
inactive: [1] 99% | [2] 103% | [3] 97.3% | [4] 95.9% | [5] 108% | [6] 110% | [7] 98.1% | [8] 97.4% | [9] 101% | [10] 115% | [11] 107% | [12] 108% | [13] 97.9% | [14] 98.1% | [15] 100% | [16] 95.5% | [17] 97.6% | [18] 98.4% | [19] 96.2%

CSc1nc2[nH]ncc2c(=O)[nH]1
inactive: [1] 94.8% | [2] 91.4% | [3] 108% | [4] 101% | [5] 98.8% | [6] 106% | [7] 99.9% | [8] 111% | [9] 101% | [10] 107% | [11] 104% | [12] 113% | [13] 101% | [14] 92.6% | [15] 95.2% | [16] 96.2% | [17] 96% | [18] 109% | [19] 92.1%

COC1OC(C(COC(C)=O)OC(C)=O)C(OC(C)=O)C(OC(C)=O)C1OC(C)=O (centres undefined)
inactive: [1] 112% | [2] 99.4% | [3] 115% | [4] 99.3% | [5] 112% | [6] 128% | [7] 103% | [8] 106% | [9] 107% | [10] 116% | [11] 115% | [12] 119% | [20] 126% | [14] 115% | [15] 113% | [17] 92% | [18] 110% | [19] 106%

CCOC(C=O)OCC
inactive: [1] 99% | [2] 104% | [3] 104% | [4] 99.5% | [5] 113% | [6] 95.8% | [7] 93.1% | [8] 97.4% | [9] 99.7% | [10] 105% | [11] 104% | [12] 106% | [13] 92.6% | [14] 121% | [15] 98.3% | [16] 99% | [17] 97.8% | [18] 96.6% | [19] 106%

CC(=O)NNC(=S)/N=C\C(C(=O)c1ccccc1)=C(/O)c1ccccc1
inactive: [1] 90.1% | [2] 96.2% | [3] 94.1% | [4] 88.2% | [5] 110% | [6] 100% | [7] 86.3% | [8] 87.3% | [9] 99.8% | [10] 108% | [11] 108% | [12] 101% | [20] 89.6% | [14] 97.7% | [15] 99.2% | [16] 108% | [17] 101% | [18] 102% | [19] 103%

CCCCNc1ccc(-c2ccc(NCCCC)cc2)cc1
inactive: [1] 65.5% | [2] 73.4% | [3] 95.9% | [4] 91.2% | [5] 65.8% | [6] 97.7% | [7] 46.2% | [8] 61.6% | [9] 58.9% | [10] 111% | [11] 83.1% | [12] 46.7% | [20] 84.1% | [14] 79.7% | [15] 70% | [16] 57.4% | [17] 49.5% | [18] 70.7%

c1cc(CNCCNCc2ccncc2)ccn1
inactive: [1] 112% | [2] 103% | [3] 97% | [4] 103% | [5] 116% | [6] 97.5% | [7] 108% | [8] 97.7% | [9] 104% | [10] 113% | [11] 115% | [12] 108% | [20] 104% | [14] 107% | [15] 104% | [16] 104% | [17] 105% | [18] 93.7% | [19] 109%

C1=NCCc2ccccc21
inactive: [1] 93.8% | [2] 85.8% | [3] 105% | [4] 89.4% | [5] 103% | [6] 92.1% | [7] 114% | [8] 98.5% | [9] 103% | [10] 101% | [11] 111% | [12] 107% | [20] 99% | [14] 104% | [15] 95% | [16] 100% | [17] 96.5% | [18] 94.8% | [19] 94.2%

Cc1cc(Cl)cc(Cc2cc(Cl)cc(C)c2O)c1O
inactive: [2] 92.3% | [3] 18.1% | [4] 56.8% | [8] 29% | [9] 14.9% | [10] 101% | [11] 30.5% | [14] 56.9% | [15] 15% | [16] 22.6% | [17] 12.7% | [19] 14.2%
active: [1] 0.327% | [5] 6.76% | [6] -33% | [7] -7.46% | [13] -7.41% | [20] 1.11% | [18] 8.59%

Cc1c(Cl)cccc1N=C=S
inactive: [1] 85% | [2] 101% | [3] 95.4% | [4] 88.5% | [5] 101% | [6] 69.6% | [7] 86.8% | [8] 90.4% | [9] 101% | [10] 117% | [11] 112% | [13] 99% | [20] 130% | [14] 91.9% | [15] 107% | [16] 93.9% | [17] 90.2% | [18] 92.7% | [19] 90.6%

OC(CCN1CCCCC1)(c1ccccc1)c1ccccc1
inactive: [1] 98.6% | [2] 104% | [3] 97.6% | [4] 110% | [5] 116% | [6] 85.6% | [7] 98.4% | [8] 104% | [9] 98.1% | [10] 103% | [11] 115% | [13] 95.4% | [20] 105% | [14] 91.7% | [15] 104% | [16] 111% | [17] 117% | [18] 100%

CCOP(=O)(OCC)/C(=C\N1C(=O)CC(=O)NC1=S)C(=O)OC
inactive: [1] 97.9% | [2] 95.7% | [3] 107% | [4] 88% | [5] 103% | [6] 107% | [7] 104% | [8] 99.7% | [9] 108% | [10] 99.5% | [12] 103% | [13] 102% | [20] 93.6% | [14] 103% | [15] 101% | [16] 102% | [17] 109% | [18] 101% | [19] 99.2%

CCOP(=O)(NC(c1ccccc1)c1ccccc1)OCC
inactive: [1] 108% | [2] 103% | [3] 99% | [4] 95.5% | [5] 107% | [6] 89.7% | [7] 113% | [8] 106% | [9] 102% | [10] 100% | [12] 114% | [13] 89.7% | [20] 106% | [14] 113% | [15] 104% | [16] 102% | [17] 115% | [18] 97.8% | [19] 105%

C/C(O)=C(/C=N\C(=S)Nc1ccc(S(=O)(=O)Nc2nccs2)cc1)C(=O)Nc1ccccc1C
inactive: [1] 94.6% | [2] 73.2% | [3] 99.7% | [4] 96.1% | [5] 102% | [6] 87.5% | [7] 91.6% | [8] 92.6% | [9] 96.7% | [10] 104% | [12] 93.7% | [13] 108% | [20] 87% | [14] 97.7% | [15] 88.8% | [16] 104% | [17] 95.9% | [18] 109% | [19] 100%

Cc1nc(C)c(C(=O)O)cc1C(=O)O
inactive: [1] 101% | [2] 110% | [3] 126% | [4] 106% | [5] 112% | [6] 103% | [7] 108% | [8] 116% | [9] 112% | [10] 131% | [12] 99.6% | [13] 105% | [20] 108% | [14] 117% | [15] 116% | [16] 118% | [17] 95% | [18] 111% | [19] 114%

Cc1cc2c3ccc(C)[n+](C)c3ccc2n1C
active: [8] -0.921%
inactive: [1] 23.3% | [2] 80.9% | [3] 99.5% | [4] 33.8% | [5] 61.7% | [6] 44.4% | [7] 49.7% | [9] 53.4% | [10] 10.7% | [11] 46.7% | [13] 46.9% | [20] 33.6% | [14] 61.6% | [15] 19% | [16] 26.4% | [17] 67.5% | [18] 32.2%

CC(=O)C1C(=O)C(=O)N(c2ccc(Cl)c(Cl)c2)C1=O (centres undefined)
inactive: [1] 90.3% | [2] 106% | [3] 108% | [4] 89.3% | [5] 109% | [6] 116% | [7] 103% | [8] 113% | [9] 102% | [10] 103% | [12] 108% | [13] 92.4% | [20] 101% | [14] 110% | [15] 99.8% | [16] 96.7% | [17] 99.5% | [18] 109% | [19] 93.7%
